In all, about 310,000 compounds went through this assay and about 14,000 (4.5%) showed an effect of 50% or more. The effect is printed as a negative number. This excerpt belongs to a sample that is enriched for strong results.
Target: human ether-à-go-go-related gene (hERG) potassium channel (human, UniProt Q12809)
Assay: primary screen, population patch clamp on CHO cells stably expressing hERG; higher = less effect of the substance
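Also: peak tail current of the secondary pulse compared with the same well before compound.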

Sequence of human ether-à-go-go-related gene (hERG) potassium channel (Q12809 whole entry, looked up): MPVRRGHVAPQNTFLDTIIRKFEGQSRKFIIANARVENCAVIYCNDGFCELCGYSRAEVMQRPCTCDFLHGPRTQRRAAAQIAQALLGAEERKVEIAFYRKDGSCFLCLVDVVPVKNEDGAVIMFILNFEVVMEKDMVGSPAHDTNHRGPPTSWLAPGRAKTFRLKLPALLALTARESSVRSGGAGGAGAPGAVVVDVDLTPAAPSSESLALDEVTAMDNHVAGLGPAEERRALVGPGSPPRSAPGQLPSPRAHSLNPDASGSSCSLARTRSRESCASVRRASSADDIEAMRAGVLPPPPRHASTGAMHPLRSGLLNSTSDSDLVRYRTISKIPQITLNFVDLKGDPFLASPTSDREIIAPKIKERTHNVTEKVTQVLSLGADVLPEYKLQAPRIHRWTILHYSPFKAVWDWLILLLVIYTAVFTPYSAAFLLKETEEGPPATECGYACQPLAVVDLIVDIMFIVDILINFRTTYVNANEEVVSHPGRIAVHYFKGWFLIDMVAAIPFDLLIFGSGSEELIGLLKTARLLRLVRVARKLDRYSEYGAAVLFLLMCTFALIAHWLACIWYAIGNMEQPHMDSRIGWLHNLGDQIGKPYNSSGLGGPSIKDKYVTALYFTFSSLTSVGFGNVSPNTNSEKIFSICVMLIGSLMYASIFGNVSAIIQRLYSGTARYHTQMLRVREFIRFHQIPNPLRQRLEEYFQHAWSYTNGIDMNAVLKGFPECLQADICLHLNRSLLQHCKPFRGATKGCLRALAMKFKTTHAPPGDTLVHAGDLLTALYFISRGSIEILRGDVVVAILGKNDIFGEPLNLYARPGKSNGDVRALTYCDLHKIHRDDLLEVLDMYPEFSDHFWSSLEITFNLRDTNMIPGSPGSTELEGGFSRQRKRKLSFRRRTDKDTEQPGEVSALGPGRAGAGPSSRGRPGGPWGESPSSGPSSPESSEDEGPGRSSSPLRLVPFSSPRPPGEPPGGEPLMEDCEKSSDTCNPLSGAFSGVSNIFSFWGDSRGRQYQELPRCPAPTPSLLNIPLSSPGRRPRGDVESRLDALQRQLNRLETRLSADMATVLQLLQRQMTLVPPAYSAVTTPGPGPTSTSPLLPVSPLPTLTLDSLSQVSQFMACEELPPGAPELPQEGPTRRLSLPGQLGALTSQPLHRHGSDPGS

Structure (SMILES) | hERG current change (%, negative = inhibition) at 10uM
COc1ccccc1NC(=O)N1CCN(c2ncccn2)CC1 | 6.96%
CCc1ccc(-c2nn(-c3ccccc3C)cc2C(=O)N2CCN(C3CCS(=O)(=O)C3)CC2)cc1 (centres unmarked) | -1.98%
CCc1cc2c(=O)n(CC(=O)NC3CCCCC3)cnc2s1 | 4.86%
CC(C)(C)NS(=O)(=O)c1ccc(OCC(=O)NCCC2=CCCCC2)cc1 | -14.1%
Cc1cccc(CN2CCN(C(c3ccccc3)c3ccc(Cl)cc3)CC2)c1.Cl (centres unmarked) | 18.5%
CCn1cc(/C=C(\NC(=O)c2cc(OC)c(OC)c(OC)c2)C(=O)NCCN2CCOCC2)c2ccccc21 | 10.8%
COc1ccc(N2CCN(C(C)=C3C(=O)c4ccccc4C3=O)CC2)cc1 | -53.3%
COc1cccc(-c2nn(-c3ccccc3)cc2CN(C)Cc2c(C)nc3ccccn23)c1 | -59.9%
Cn1c(SCc2nc3ccccc3c(=O)[nH]2)nc2ccccc21 | 0.933%
COC(=O)c1ccc(CSc2nnc3c(Cl)cc(Cl)cn23)o1 | 10.9%
CSc1ccc(S(=O)(=O)NCC(=O)OCC(=O)NCCc2ccccc2)cc1[N+](=O)[O-] | 9.18%
CCOC(=O)N1CCN(C(=O)C2CCN(Cc3cccc(OCc4ccccc4)c3)CC2)CC1.O=C(O)C(=O)O | -58.4%
OCCC1CN(Cc2ccc(F)cc2Cl)CCN1CCc1ccccc1 (centres unmarked) | -67.4%
COC(=O)c1ccncc1C(=O)Nc1ccc(Oc2ncc(C(F)(F)F)cc2Cl)cc1 | -5.09%
Fc1ccc(C2CC(c3ccccc3)n3ncnc3N2)cc1 (centres unmarked) | -29.3%
CN1CCN(C(=O)CCC(=O)c2ccc(F)cc2)CC1 | 8.49%
CC(=O)n1cc([C@H]2C=C(C(=O)Nc3ccccc3)O[C@@H](OCCCCO)C2)c2ccccc21 | -25%
COc1ccccc1N1CCN(C(=O)c2cn(-c3ccccc3)nc2-c2cccnc2)CC1 | -50.2%
CCCCOc1ccc(C(O)(CCC)CCN2CCOCC2)cc1 (centres unmarked) | -51.2%

Structure (SMILES) | hERG current change (%, negative = inhibition) at 10uM
CCOC(=O)N1CCN(C(=O)/C(=C/c2cccc3ccccc23)NC(=O)c2ccc(OC)cc2)CC1 | -50.9%
CCC(=O)Nc1cccc(-c2nnc(-c3cccc(NC(=O)CC)c3)o2)c1 | 7.83%
CC(c1ccccc1)N1CC(C(=O)N2CCN(c3ccc(F)cc3)CC2)CC1=O (centres unmarked) | -65.3%
COc1ccc(/C=N/n2cnc3c([nH]c4ccc(F)cc43)c2=O)cc1CN1CCCC1 | -68%
Fc1ccccc1CNc1ccc(Cl)c(Cl)c1 | 9.9%
COc1ccc(CCn2c(N)c(C(=O)NCc3ccco3)c3nc4ccccc4nc32)cc1 | 0.65%
O=C(C[n+]1ccc(-c2nnc3n2CCC3)cc1)c1ccc(Cl)c(Cl)c1.[Br-] | -14%
Cc1ccccc1Nc1nc(N)nc(CSc2ccc(F)cc2)n1 | -50.4%
CCCCCC(=O)Nc1ccc(-c2cn3cccnc3n2)cc1 | 16.4%
COc1ccc(-c2cn(CCN)c(-c3ccncc3)n2)cc1 | 5.87%
CCOC(=O)c1oc2ccccc2c1NC(=O)CN1CCOCC1 | 6.54%
CCN(CC)c1ncnc2c1[nH]c1ccccc12 | -21.8%
O=C(O)CC(CC(=O)Nc1ccc2ccccc2n1)c1ccccc1 (centres unmarked) | 9.58%
COc1cc(CN2CCC(n3nccc3NC(=O)CCCc3ccccc3)CC2)ccc1O | -31.1%
O=C(COc1ccccc1)Nc1ccc([N+](=O)[O-])cc1 | 1.57%
Cc1ccc(-c2noc(C3CCCN(C(=O)c4cccc(Cl)c4)C3)n2)o1 (centres unmarked) | -43.4%
Cc1ccc(-c2nc3ccccc3c(=O)n2-c2ccc(O)cc2)cc1 | -3.92%
C/C(=N\OCc1ccc(C#N)cc1)c1ccc(S(=O)(=O)N(C)C)cc1 | -52.7%
CCOC(=O)NC(Nc1sc2c(c1C(=O)OC)CCN(C)C2)(C(F)(F)F)C(F)(F)F | -13.2%

Structure (SMILES) | hERG current change (%, negative = inhibition) at 10uM
Cc1cccc(N=C2NN=C(c3ccccc3F)CS2)c1C | 41.8%
CCOc1nc2cnccc2n(CC(=O)Nc2ccccc2C(=O)OC)c1=O | -1.11%
O=C(NC1CC1)c1cc(-c2ccc(Br)cc2)nc2ccccc12 | 0.545%
Cc1ccc(-c2nnn(CC(=O)N(c3ccccc3F)C(CC(C)C)C(=O)NCC3CCCO3)n2)cc1 (centres unmarked) | -13%
N#C/C(=N\Nc1cccc(C(F)(F)F)c1)C(=O)c1ccsc1 | 11.3%
O=C(O)C1CCCN(S(=O)(=O)c2ccc(-c3ccc(=O)[nH]n3)s2)C1 (centres unmarked) | 16.5%
CCOC(=O)C1CCN(C(=O)Cc2ccc(C)cc2)CC1 | -1.62%
COc1cc(N2C(=O)CC(=O)NC2=O)cc(OC)c1OC | 17.1%
O=[N+]([O-])c1ccc(CNc2cccc(F)c2)s1 | -32.3%
C/C(=N\NC(=O)Cc1ccccc1)c1cccnc1 | 15.3%
COc1cc2c(cc1OC)[C@@]13CCN4CC5=CCO[C@H]6CC(=O)N2[C@H]1[C@H]6[C@H]5C[C@H]43 | -8.03%
Cc1cccc(-c2nnc(SCC#N)n2-c2cccc(Cl)c2)c1 | -62.5%
Cc1ccc(NC(=O)COC(=O)Cc2c[nH]c3ccccc23)cc1C | -7.15%
COc1ccc(N2CCN(C(=O)c3cc4c(C)nc5ccccc5c4o3)CC2)cc1 | -47%
COc1ccc(CCNC(=O)c2cc(-c3ccccn3)nc3c(Cl)cccc23)cc1OC | 10.5%
O=C(NN1C(=O)/C(=C/C=C/c2ccco2)SC1=S)c1ccncc1 | 15.3%
O=C(N[C@@H](Cc1ccccc1)c1nc2ccccc2[nH]1)c1cc([N+](=O)[O-])ccc1Cl | -28%
C#CCOCCOCCOCCNc1nc(N2CCN(C(=O)CCCCCCCCCCNC(=O)Cn3cc(C[C@@H](C)O)nn3)CC2)nc(N2CCN(C(=O)CCCCCCCCCCNC(=O)[C@H](CCCN=C(N)N)n3cc(C[C@@H](C)CC)nn3)CC2)n1 | 3.82%

— paper PMC4336329 (PLoS ONE, 2015)
